Pf Dd2 growth: qHTS Primary assay for Inhibitors of Plasmodium falciparum Dd2 growth in vitro; Potency, µM (doses to about 28.9 µM), for the others: top-dose activity, negative = inhibition, usual class: inhibitors; 120,000 tested, 4.3% active; P. falciparum Dd2 growth, SYBR Green, 72 h; AID 1347417, 2020; active means well fitted inhibition curve with a large enough effect;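 further: plate controls were DMSO vehicle for no effect and reference drug for full effect; nearly all actives have a fitted effect of over 65% in size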
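Infected erythrocytes (Dd2, 0.3% parasitemia, 2.5% hematocrit final) are added to compound in RPMI-1640/Albumax II medium, grown 72 h at 37C in low oxygen, then lysed with saponin/Triton-X containing SYBR Green and read by fluorescence.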
An asterisk follows results filed as active; i = inactive; [ ] = dose if it differs, or a comment. Many of the other results were omitted from the sample, so hits are more common in it than they were. Potency means the concentration at half of the fitted maximal effect.

SMILES	Pf Dd2 growth
CN1C[C@@H](NC(=O)c2ccccn2)C[C@H]1c1nc(-c2ccc(Cl)cc2)no1	i
O=C([C@H]1C[C@H](Oc2ccccc2)CN1C(=O)Cc1cccc(F)c1)N1CCOCC1	-4.7%
COc1cccc(CNC[C@H]2O[C@H](Cc3cc(CN4CCOCC4)on3)CC[C@@H]2O)c1	i
C[C@@H]1C(=O)O[C@H]2[C@H]1CC[C@@]1(C)Cc3sc(NCc4ccccc4)nc3[C@@H](C)[C@H]21	-18.5%[44.1 µM]
CC[C@H]1CN2CC[C@H]1C[C@@H]2CN(Cc1ccc(SC)cc1)Cc1ccc(SC)cc1	3.55µM*
COCCN1CCC(C(=O)N2Cc3cnc(CC(C)C)nc3C2)CC1	-17.5%
Cc1ccc(NC(=O)c2cc3n(n2)CC(c2ccc4c(c2)OCO4)OC3)cc1 (stereo not drawn)	i
CCCN(CC1CCOC1)C(=O)Nc1ccc(C)c(Cl)c1 (stereo not drawn)	85.0%[5.79 µM]
COc1ccc(C(=O)N2CCC3(CC2)OCC(C(=O)NCC(C)C)N3C(=O)c2ccc(C)cc2)cc1 (stereo not drawn)	i
C[C@]1(CO)C2CC[C@@H](O)[C@@H](CC(=O)N3CCC[C@H]3CO)[C@]2(C)CC[C@H]1OC(=O)Nc1ccc(Cl)c(Cl)c1 (stereo partly drawn)	-10.0%
CCOc1ccc(S(=O)(=O)c2cn(Cc3ccccc3C)c3ccc(OC)cc3c2=O)cc1	4.47µM*
COC1CCOC2(CCN(C(=O)c3ccc4ccccc4n3)CC2)C1 (stereo not drawn)	11.1%
CN1CC(=O)N(C2CCCNCC2)Cc2c1ncnc2N1CCC(N2CCCC2)CC1 (stereo not drawn)	18.7%
COc1ccc2c(c1)C1(CCN(C(=O)COc3ccc(Cl)cc3)C1)C(=O)N2C (stereo not drawn)	7.08µM*
C[C@@H]1CN(C2CCN(Cc3cnn(C)c3C3CC3)CC2)C[C@H](C)O1	1.2%
O=c1n(-c2ccncc2)nc2n1CCN(CC1CC1)C2	17.8%[44.1 µM]
COc1ccc(-c2nc3n(n2)C(c2ccccc2F)C(C(=O)Nc2cccnc2)=C(C)N3)cc1OC (stereo not drawn)	10µM*
CCNC(=O)N1CCC(N2C(=O)C3(CCCC3)C2c2ccccc2)CC1 (stereo not drawn)	11.2µM*
CCN(CC)CCCNC(=O)c1nn(-c2ccc(OC)c(Cl)c2)c(=O)c2c1c1ccccc1n2C	1µM*
CCn1cc(S(=O)(=O)N2CCCCCCN(C)C(=O)[C@@H]3CCC[C@@H]32)cn1	-17.0%
Cc1cccc(C(=O)Nc2cc(-c3nc4cccnc4s3)ccc2C)c1	3.7%
CCc1ccc(S(=O)(=O)c2cn(C)c3cc(N4CCOCC4)c(F)cc3c2=O)cc1	-18.7%
Cc1nc(-c2ccccc2Br)cc([C@H]2CN3CC[C@H]2C[C@@H]3CNC(=O)C2CC2)n1	-0.5%
COc1cc2c(cc1OC)C(C[C@H]1CN(C(=O)Nc3cccc(Cl)c3)CC[C@H]1CC(=O)O)=NCC2	i
COC(=O)c1ccc(Cl)cc1NC(=O)N1CCC(CN2CCC(C)CC2)CC1	10µM*
SMILES	Pf Dd2 growth
COc1ccc2c(c1)c(=O)c(S(=O)(=O)c1ccc(Cl)cc1)cn2Cc1cc(C)ccc1C	11.2µM*
CCN(CC)CCCNC(=O)c1nn(-c2ccc(OC)cc2)c(=O)c2c1c1ccccc1n2C	6.3%
COC(=O)c1c(NC(=O)c2ccc(S(=O)(=O)N3CCC(C)CC3)cc2)sc2c1CCN(C)C2	i
CC(C)CN(CC(C)C)S(=O)(=O)c1ccc(C(=O)Nc2sc3c(c2C(N)=O)CCN(C(C)C)C3)cc1	58.3%
OC1(CN2CCC(Oc3cccnc3)CC2)CNCCOC1 (stereo not drawn)	-11.3%
COc1cc(=O)n2c(c1C(=O)Nc1ccc(Cl)cc1C)CCCC2	6.2%
COC(=O)c1ccc(Cl)cc1NC(=O)N1CCC(CN2CCCC2)CC1	-0.5%
O=C(Cn1nc2c(cc1=O)CCCC2)NCCc1ccco1	-7.2%
O=C(O)[C@H](Cn1ccc(=O)[nH]c1=O)NC1CCOCC1	1.2%[44.1 µM]
OCc1cccc(-c2ccc3ncc(Nc4ccccc4Cl)n3n2)c1	3.98µM*
CC(C)(C)CC(=O)N[C@H]1C[C@@H](Cc2cc(COc3ccccc3)on2)C1(C)C	i
COc1ccc(OC)c(NC(=O)Cn2c(-c3cnccn3)nc(C)c(CCO)c2=O)c1	-3.6%
COc1ccc(-c2cc(N3CCCC(NC(=O)Cc4ccc(F)cc4)C3)n[nH]2)cc1 (stereo not drawn)	-23.7%
CCC1(N2CCN(C(=O)c3ccc(F)c(Cl)c3)CC2)CCN(S(C)(=O)=O)C1 (stereo not drawn)	-15.1%
Cc1ccc(S(=O)(=O)c2cn(CC(=O)Nc3ccc(Cl)cc3)c3ccc(F)cc3c2=O)cc1C	i
CCCn1c2ccc(F)cc2c2nnc(SCCN3CCCCC3)nc21	7.94µM*
O=C(NCc1ccco1)c1ccc2c(c1)N(Cc1ccc(Cl)cc1)C(=O)c1ccccc1S2(=O)=O	i
O=C(CCCc1ccccc1)N1CC(c2noc(COc3ccccc3)n2)C1	-8.4%
CC(C)n1cc2cc(C(=O)NCc3cccnc3)sc2c1	i
O=C(NCc1cccc(Cl)c1)c1cc2ccc3cccnc3c2[nH]1	12.6µM*
Cn1c(CO[C@H]2CN(C(=O)c3ccno3)C[C@H]2F)nc2ccccc21	i
CC(C)CCNC(=O)c1cc2n(n1)CC(c1ccc3c(c1)OCO3)OC2 (stereo not drawn)	-12.7%
Cc1cccc([C@H]2C[C@@H](O)[C@@H](O)[C@@H]2NCC2CCCC2)c1	-2.9%[44.1 µM]
Cc1nc(-c2cccs2)cc([C@H]2CN3CC[C@H]2C[C@@H]3CNC(=O)c2ccccc2)n1	7.94µM*
Cc1nc(-c2ccccc2Br)cc([C@H]2CN3CC[C@H]2C[C@@H]3CNC(=O)c2ccco2)n1	-6.5%
SMILES	Pf Dd2 growth
COc1ccc(-c2ccc3nnc(CNC(=O)c4cc(F)ccc4F)n3n2)cc1	i
Cc1ccc2c(CC(=O)N3CCOc4ccc(CN5CCOCC5)cc4C3)cc(=O)oc2c1	i
Cc1ccc(Cl)cc1N1CCN(C(=O)c2ccc3c(c2)N(Cc2ccc(F)cc2)CCS3)CC1	7.94µM*
Cc1ccc(CNC(=O)N2c3ccccc3CC2c2nc(C3CC3)no2)cc1 (stereo not drawn)	6.5%[5.79 µM]
O=C(Cc1c[nH]c2ncc(-c3ccccc3)cc12)NCc1cnccn1	i
COc1ccccc1C(=O)N1CCC2(CC1)c1nccn1-c1ccccc1CN2CC(C)C	0.891µM*
CN(C)CCC(=O)N1Cc2ccccc2CC2(CCCCN2C)C1 (stereo not drawn)	-34.0%
Cc1cccc(C)c1-c1nnc2ccc(C(=O)NC3CC3)cn12	23.4%
CN(CCC1CCOCC1)Cc1ccccc1OCC(O)CN1CCSCC1 (stereo not drawn)	-12.0%
CCOC(=O)c1cc(-c2ccccc2)n(CCCC(=O)Nc2ccc(C)cc2Cl)c1C	i
c1ccc(-c2cc(CC3(NCC4CC4)COC3)no2)nc1	-2.8%[44.1 µM]
Cc1ccc(-n2nc(C)c([C@@H]3C=C[C@@H](NS(=O)(=O)c4cccs4)C3)c2C)cc1Cl	11.2µM*
COc1ccccc1-c1cc([C@H]2CN3CC[C@H]2C[C@@H]3COC(=O)Nc2ccccc2)nc(C)n1	i

Source: PubChem
